Measurements as given in PubChem BioAssay AID624330 (Southern Research Specialized Biocontainment Screening …, 2012).
The campaign covered roughly 340,000 compounds. About 2,100 (0.62%) were called active.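 The calls were made as follows: active = first-screen hits whose inhibition reached a set limit at any dose in the follow-up dose series; inconclusive = inhibition above the set first-screen limit but never retested; inactive = the rest.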 Only a sample is shown. Entries with a potency or affinity are not part of this list.

molecular target: Rac GTPase-activating protein 1 (Homo sapiens) (UniProt Q9H0H5); assay: blockers of MgcRacGAP-driven Rac1 GTP hydrolysis – biochemical, ADP Hunter fluorescence, primary and confirmatory, confirmation (AID 624330); conditions: MgcRacGAP-stimulated Rac1 GTP hydrolysis, at 30 µM, active compounds read high, GST-tagged Rac1 F28L mutant substrate;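 also: fluorescence reports GDP produced by GAP-driven GTP hydrolysis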
Sequence (Q9H0H5 whole entry, looked up): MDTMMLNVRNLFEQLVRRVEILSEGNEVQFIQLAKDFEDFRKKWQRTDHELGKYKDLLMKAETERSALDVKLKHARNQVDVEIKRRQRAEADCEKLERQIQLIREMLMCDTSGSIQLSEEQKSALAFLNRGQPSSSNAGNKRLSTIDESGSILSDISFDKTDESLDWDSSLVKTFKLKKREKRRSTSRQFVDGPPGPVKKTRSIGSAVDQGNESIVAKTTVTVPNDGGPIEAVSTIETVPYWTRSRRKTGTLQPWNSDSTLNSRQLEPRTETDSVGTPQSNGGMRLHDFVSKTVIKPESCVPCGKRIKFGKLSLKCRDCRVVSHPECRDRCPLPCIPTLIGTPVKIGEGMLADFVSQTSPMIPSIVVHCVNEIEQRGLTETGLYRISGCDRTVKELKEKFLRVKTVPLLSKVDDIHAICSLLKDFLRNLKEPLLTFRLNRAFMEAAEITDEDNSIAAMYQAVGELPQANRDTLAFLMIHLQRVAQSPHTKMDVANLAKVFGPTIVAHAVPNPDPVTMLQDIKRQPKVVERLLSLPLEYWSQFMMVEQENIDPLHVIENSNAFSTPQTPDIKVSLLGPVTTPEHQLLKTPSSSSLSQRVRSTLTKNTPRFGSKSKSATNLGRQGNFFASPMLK

inhibition, inactive:
O=C1CC(N2CCN(c3ccccc3)CC2)C(=O)N1c1cccc(Cl)c1 (configuration not stated) 11.1%, COc1ccc(N2CC(C(=O)NNC(=O)c3ccc(Br)cc3)CC2=O)c(OC)c1 (configuration not stated) 5.62%, O=C(Nc1nc(-c2ccc(F)cc2)cs1)c1cccc(N2C(=O)CCC2=O)c1 4.08%, Cc1ccc(SCC(=O)N2c3ccccc3Sc3ccccc32)cc1 6.99%, CCOC(=O)N1c2ccccc2Sc2ccccc21 1.37%, COc1cc2c(cc1OC)C(c1cccs1)N(C(=O)c1ccncc1)CC2 (configuration not stated) 11.6%, COc1cccc(OCC(=O)NC2CCCCCC2)c1 -1.14%, NNC(=O)c1cc2cc3ccccc3nc2s1 4.35%, CCN1CCN(C(=O)c2cc3cc4cc(OC)ccc4nc3s2)CC1 8.34%, O=[N+]([O-])c1cc([N+](=O)[O-])c(Oc2cc(Cl)ccc2Cl)cc1NC1CCCCCCC1 3.85%, CCOC(=O)C1CCN(Cc2ccccc2C)CC1 2.84%, CCOC(=O)C1CCN(Cc2ccccc2C(F)(F)F)CC1 8.95%, CCOC(=O)C1CCCN(Cc2ccc(-c3ccccc3)cc2)C1 (configuration not stated) -2.6%, COc1cccc(CN2CCC(C(=O)N3CCN(c4ccccc4F)CC3)CC2)c1 15.7%, COc1cccc(CN2CCC(C(=O)N3CCN(Cc4ccc5c(c4)OCO5)CC3)CC2)c1 27.8%, CCOC(=O)C1CCN(Cc2cccc(OCc3ccccc3)c2)CC1 19.5%, CCOC(=O)C1CCN(Cc2ccc(OCc3ccccc3)cc2)CC1 18.4%, CCOC(=O)C1CCN(Cc2cccc(Oc3ccc(Cl)cc3)c2)CC1 21%, CCSc1ccc2nnc(-c3cccc(F)c3)n2n1 6.86%, COC(CN(C)C(=O)C1CCC(CNS(=O)(=O)c2ccccc2)CC1)OC (configuration not stated) 6.07%, COc1ccc(CNC(=O)COC(=O)CN2C(=O)C3CCCCC3C2=O)cc1 (configuration not stated) 12.8%, CC(C)c1nccn1CCC(=O)O 7.06%, C[C@H]1CN([C@@H](C)CO)S(=O)(=O)c2ccc(Br)cc2O[C@H]1CN(C)C(=O)Cc1ccccn1 -10%, O=C1C[C@@H](c2ccccc2)Oc2cc(O)cc(O)c21 7.07%, O=C1CC(c2ccccc2)Oc2cc(O)cc(O)c21 (configuration not stated) 7.51%, COc1ccccc1NC(=O)COc1cccc2c1CCNC2=O 5.13%, O=S(=O)(NCC(c1ccc2c(c1)OCO2)N1CCOCC1)c1ccc(Br)cc1 (configuration not stated) 5.07%, CCCOC(=O)c1cc(-c2ccc(/C=C3/C(=O)N(C)C(=O)C(C#N)=C3C)o2)ccc1Cl 13.4%, CC1=C(C#N)C(=O)NC(=O)/C1=C/c1ccc(-c2ccc(S(N)(=O)=O)cc2)o1 25.6%, COC(=O)c1ccccc1NC(=O)C/C(C)=N/NC(=O)Cc1ccc(Cl)cc1 4.76%, CC(=O)N1CCc2cc(S(=O)(=O)CCC(=O)N(C)c3cc(C)ccc3C)ccc21 2.95%, COc1ccc(Cn2c(-c3ccc(OC)c(O)c3)nc3ccccc32)cc1O 11.2%, Cc1ccc(NCc2cccnc2)cc1 9.95%, COc1ccc(CNc2ccc(Br)cc2)cc1 9.45%, COc1ccc(NC(=S)NCc2cccnc2)cc1 2.3%, COc1ccc(CNc2ccc(C(=O)O)cc2)cc1 5.05%, O=C(O)c1ccc(C(=O)O)c(C(=O)c2ccc(NC(=O)c3ccccc3)cc2)c1 8.04%, O=C(O)C1(P(=O)(c2ccc(Cl)cc2)c2ccc(Cl)cc2)CCCC1 10.3%, Cn1cc2ccc(N)cc2n1 6.58%, Cc1ccc2cc(N)ccc2n1 10.9%, CC(C)(C)C(=O)N1CCC2CC1c1cc(Cl)ccc12 (configuration not stated) 9.89%, CCOc1cccc(/C=N/Nc2ccc(S(=O)(=O)N(CC)CC)cn2)c1O 2.17%, CCN(CC)S(=O)(=O)c1ccc(N/N=C/c2cc(OC)ccc2O)nc1 5.07%, CCN(CC)S(=O)(=O)c1ccc(N/N=C/c2cccnc2)nc1 2.22%, CCN(CC)S(=O)(=O)c1ccc(N/N=C/c2cc(OC)c(OC)cc2OC)nc1 4.42%, CN(CC(=O)Nc1cccc(F)c1)C(=O)Cc1ccsc1 8.14%, Cc1cc(C)c2nc(NC(=O)C3CSC4(C)CCC(=O)N34)sc2c1 (configuration not stated) 5.06%, CC1=C(C(=O)OC(C)C)C(c2ccc(Br)s2)NC(=O)N1 (configuration not stated) 1.12%, O=C(NCC(c1cccnc1)N1CCOCC1)C1CCCCC1 (configuration not stated) 0.64%, COC(=O)c1ccc(OC)c(CN2CCCN(Cc3ccc(F)cc3)S2(=O)=O)c1 6.78%, Cc1cccc(C)c1-n1cccc1/C=C1\SC(=S)N(c2cccc(C(=O)O)c2)C1=O -1.38%, O=C(O)CN1C(=O)/C(=C/c2ccc(SCc3ccccc3)o2)SC1=S 41%, O=C(NCC(c1ccco1)N1CCCC1)c1cccc(NS(=O)(=O)c2ccccc2)c1 (configuration not stated) 7.02%, COc1ccc(C2=NN(Cc3ccccc3)C3C(=O)NC(=O)C23)cc1 (configuration not stated) 1.11%, CC(=O)C1=C(O)C(=O)N(Cc2ccccc2)C1c1ccc(N(C)C)cc1 (configuration not stated) 5.08%, O=C(N/C(=C/c1ccccc1)C(=O)N1CCCCC1)c1ccccc1 7.71%, O=C(N/C(=C/c1ccccc1)C(=O)N1CCCCCC1)c1ccccc1 4.23%, Cc1cc(C)c2[nH]c(=O)c(CN(CC3CCCO3)S(=O)(=O)c3ccc4c(c3)OCCO4)cc2c1 (configuration not stated) -7.75%, O=C1C2C3C=CC(C3)C2C(=O)N1Nc1c(Cl)cc(Cl)cc1Cl (configuration not stated) -1.67%, CCN(C(=O)CSc1nnc(-c2ccccc2Cl)n1C1CCCC1)C1CCS(=O)(=O)C1 (configuration not stated) 10.2%, C=CCn1c(SCC(=O)NC2(C#N)CCCCC2)nnc1-c1ccncc1 -2.35%, COc1ccc(NC(=O)c2ccc(NC(=O)CN3CCN(c4ccccc4)CC3)cc2)cc1 -2.48%, O=C(CNCC1CCCO1)Nc1ccccc1N1CCCCCC1 (configuration not stated) 15.5%, CCN1CCN(CCC(=O)Nc2ccc3c(c2)OCO3)CC1 -5.95%, O=C(CN1CCOCC1)Nc1cccc(S(=O)(=O)N2CCCCCC2)c1 4.7%, COc1ccc(N2CCN(CC(=O)Nc3ccc(C)cc3)CC2)cc1 6.34%, CN1CCN(CCC(=O)Nc2ccc3c(c2)OCO3)CC1 9.52%, CC1CCCC(C)N1S(=O)(=O)c1ccc(NC(=O)CNCC2CCCO2)cc1 (configuration not stated) 13.2%, COc1ccc(S(=O)(=O)N2CCN(CC(=O)Nc3cccc(OC)c3)CC2)cc1 -0.54%, CC1(C)CC(=O)C=C(NCCN2CCN(C(=S)Nc3ccccc3)CC2)C1 7.52%, Cc1ccc(NS(=O)(=O)c2ccc3c(c2)NC(=O)C(C)C(=O)N3)c(Br)c1 (configuration not stated) -1.09%, Cc1onc(-c2ccccc2)c1C(=O)c1c[nH]c(C(=O)NCc2ccccn2)c1 3.33%, c1ccc(NN(Cc2ccccn2)c2ccccc2)cc1 -6.65%, O=C(CCC(=O)c1cccs1)Nc1ncccc1O 11.4%, CCOC(CCNC(=O)c1cn(CC(C)C)c(=O)c2c1c1ccccc1n2C)OCC 17.2%, CC(=O)Nc1cccc(Oc2cc(C#N)c(C#N)cc2N2CCCCCC2)c1 5.07%, CC1CCCCN1CC(=O)Nc1ccc2c(c1)OCO2 (configuration not stated) 31%, O=C(CNC1CCCC1)Nc1ccc(S(=O)(=O)N2CCCCC2)cc1 3.94%, CC1CCCCN1CC(=O)Nc1ccc(Oc2ccccc2)cc1 (configuration not stated) 9.36%, O=C(CN1CCN(c2ccccc2)CC1)Nc1ccc2c(c1)OCCO2 0.3%, O=C(CSCc1ccc(Cl)cc1)Nc1ccc2c(c1)OCCO2 5.15%, O=C(CN1CCN(c2ccc(F)cc2)CC1)Nc1ccc2c(c1)OCCO2 9.33%, O=C(CNC1CCCCC1)Nc1ccc(Cl)cc1 1.58%, O=C(CNCc1ccccc1Cl)Nc1ccc2c(c1)OCCO2 29.9%, CCC(=O)Nc1ccc(NC(=O)CSc2nnnn2CC)cc1C 6.52%, CCOC(=O)COc1ccc(S(=O)(=O)N2CCN(c3ccccc3)CC2)cc1 8.59%, O=C(CSc1nnc(-c2ccccc2)c(-c2ccccc2)n1)Nc1ccc(Br)cn1 4.25%, Cn1c(=O)[nH]c(=O)c2c1nc(Br)n2C/C=N/Nc1ccccc1 3.62%, COc1ccc(N(CC(=O)Nc2ccc3c(c2)OCCO3)S(=O)(=O)c2cccnc2)cc1 -11.8%, CC(=O)c1ccc(S(=O)(=O)NCCC(=O)NCCc2c[nH]c3ccccc23)cc1 3.35%, CCCCOC(=O)C1=C(C)Nc2ncnn2C1c1ccc(OC)c(OC)c1OC (configuration not stated) 0.42%, COc1ccc(N2CCN(Cc3cc4c(cc3Br)OCCO4)CC2)cc1 4.68%, O=C(CN1CCCCC1)Nc1ccccc1 -4.92%, COc1ccccc1N1CCN(Cc2cc3c(cc2Br)OCCO3)CC1 2.26%, O=C(CNCC1CCCO1)Nc1ccccc1N1CCOCC1 (configuration not stated) 22%, O=C(CNC1CCCCCC1)Nc1ccccc1N1CCCCC1 8.73%, O=C(CN1CCCCCC1)Nc1ccc(Br)cc1 5.51%
